High-throughput results as filed in PubChem BioAssay.
Peg3 prom inh-1: inhibitors of Peg3 promoter; 1.7% of 360,000 active; inhibition, % at 20 µM; HeLa PEG-Prom luciferase reporter, luminescence, overnight; AID 588405;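 active = inhibition of at least 50% at 20 µM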
HIF-2a inh: HIF-2a inhibition; 786-0 RCC cells HIF-2a reporter, luciferase luminescence, overnight; inhibition, % at 18.8 µM; 0.72% of 360,000 active;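 active = inhibition of the luminescence signal of 40% or more relative to plate controls, in a single-dose primary screen at 18.75 µM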
TROY signal inh: blocks TROY-dependent signaling in reporter cells; Q293 LMP1-TROYcd NF-kB luciferase reporter, 4 h; inhibition, % at 10 µM; 0.98% of 360,000 active;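 active = compounds whose plate-normalised and pattern-corrected inhibition of the luciferase reporter signal at the single screening dose is 50% or more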
CF NFkB block: inhibitors of cystic fibrosis induced NF-kB; KKLEB NF-kB-GFP reporter, PAF-induced, GFP fluorescence overnight; inhibition, % at 5 µM; 0.86% of 360,000 active;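 active = at least 50% inhibition at 5 µM, scaled per plate between neutral and stimulator controls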;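 note: PAF is a Pseudomonas aeruginosa culture filtrate used as stimulus; plate controls were PAF-stimulated DMSO wells for no effect and unstimulated DMSO wells for full effect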
KKLEB cytotox: reduces viability of KKLEB cystic fibrosis airway cells. AID 602141. KKLEB CF airway cells viability, ATPlite luminescence, overnight; hits give low values; cells stimulated with P. aeruginosa culture filtrate. 0.36% of 360,000 active. activity change (cytotoxicity), % at 5 µM;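 active = corrected activity change at or below -50% at 5 µM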
TWEAK Fn14 block: inhibitors of TWEAK-Fn14 interaction signaling | TWEAK-stimulated Fn14 reporter cells, luciferase luminescence, 8 h | inhibition, % at 10 µM | 2% of 360,000 active | AID 1159606; in the data active = inhibition above about 50%
Peg3 prom inh-2: confirmation of Peg3 promoter inhibitors. 84% of 1,300 active. inhibition, % at 20 µM. HeLa PEG-Prom luciferase reporter, luminescence, overnight. shares compounds with Peg3 prom inh-1;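 active = at 20 µM dose, 40% or more inhibition averaged across four replicates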
CF NFkB inh conf: CF NF-kB inhibition confirmation, single concentration. KKLEB CF airway cells, PAF-induced NF-kB-GFP fluorescence, overnight. shares compounds with CF NFkB block. AID 602472. inhibition, % at 5 µM. 64% of 1,300 active; in the data active = inhibition above about 40%;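 note: stimulus PAF is a Pseudomonas aeruginosa filtrate and not platelet activating factor; plate controls were DMSO wells with stimulus for no effect and unstimulated DMSO wells for full effect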
Mdm2-MdmX confirm: Mdm2/MdmX (human) interaction inhibition, confirmed; AID 504601; shares compounds with HIF-2a inh; SaOS-2 split-luciferase Mdm2/MdmX complementation, luminescence; inhibition, % at 8 µM; 99% of 740 active;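 active = mean inhibition of the luminescence signal across two replicates at or above 26 percent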
Target sequence (O15151 whole entry, looked up): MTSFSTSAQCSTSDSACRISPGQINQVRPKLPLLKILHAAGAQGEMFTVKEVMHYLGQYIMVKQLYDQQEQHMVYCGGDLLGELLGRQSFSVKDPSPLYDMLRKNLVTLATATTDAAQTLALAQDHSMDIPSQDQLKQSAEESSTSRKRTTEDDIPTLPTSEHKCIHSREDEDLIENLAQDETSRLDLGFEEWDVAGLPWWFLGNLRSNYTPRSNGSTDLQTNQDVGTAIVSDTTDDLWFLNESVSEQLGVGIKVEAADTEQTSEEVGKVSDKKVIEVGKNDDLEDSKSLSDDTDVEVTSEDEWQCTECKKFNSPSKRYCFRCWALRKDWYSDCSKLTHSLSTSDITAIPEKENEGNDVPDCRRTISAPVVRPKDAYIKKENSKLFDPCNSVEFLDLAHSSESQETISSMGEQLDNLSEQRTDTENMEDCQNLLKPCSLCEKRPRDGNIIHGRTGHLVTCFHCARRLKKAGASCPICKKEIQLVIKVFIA
Target sequence (Q00987 whole entry, looked up): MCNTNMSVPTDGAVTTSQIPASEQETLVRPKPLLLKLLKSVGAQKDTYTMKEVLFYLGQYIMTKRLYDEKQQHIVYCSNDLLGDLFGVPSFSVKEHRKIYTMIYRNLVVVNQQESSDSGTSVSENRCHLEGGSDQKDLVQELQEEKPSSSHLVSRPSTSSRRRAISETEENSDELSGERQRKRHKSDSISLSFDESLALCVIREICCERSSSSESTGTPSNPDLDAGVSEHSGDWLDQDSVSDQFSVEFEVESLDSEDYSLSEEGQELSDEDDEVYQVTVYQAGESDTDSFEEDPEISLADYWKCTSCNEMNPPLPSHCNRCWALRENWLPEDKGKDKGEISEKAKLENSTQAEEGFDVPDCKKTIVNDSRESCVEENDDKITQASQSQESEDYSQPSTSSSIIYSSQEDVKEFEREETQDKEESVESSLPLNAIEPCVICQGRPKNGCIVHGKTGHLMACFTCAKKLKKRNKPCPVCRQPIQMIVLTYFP
HIF-2a inh conf: confirmation of HIF-2a inhibitors; shares compounds with HIF-2a inh; inhibition, % at 18.8 µM; 56% of 1,800 active; 786-0 RCC cells, HIF-2a luciferase reporter luminescence, overnight;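 active = mean inhibition across four replicates of at least 40 percent at the single tested concentration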
HIF-1a counter: inhibits HIF-1a reporter, a counter-screen for HIF-2a inhibitors; MiaPaCa-2 HIF-1a luciferase reporter, desferoxamine, overnight; shares compounds with HIF-2a inh; AID 651589; 72% of 1,800 active; inhibition, % at 18.8 µM;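 active = mean inhibition of the reporter signal across four replicates at the single tested dose of 50% or more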
The depositor's hits bear a star; / = no result shown. Rows were chosen to be rich in hits. Some 3.9% of all compounds tested hit in one or more screens of this group.

SMILES	Peg3 prom inh-1	HIF-2a inh	TROY signal inh	CF NFkB block	KKLEB cytotox	TWEAK Fn14 block	Peg3 prom inh-2	HIF-2a inh conf	HIF-1a counter	others
COCC(=O)Nc1ccc(S(=O)(=O)Nc2onc(C)c2C)cc1	14.5	19.4	-4.2	-34.6	-6.7	-7.3	/	/	/
O=[N+]([O-])c1cc(/C=N/NC(=S)Nc2ccccc2Cl)ccc1Cl	96.2*	69.7*	5.1	-24.1	6.8	-39.7	17.3	10.8	103.7*
O=C(Nc1ccccn1)c1cc2ccccc2o1	51.4*	44.9*	70.1*	-3.4	-29.4	95.8*	45.0*	70.5*	60.7*
Cc1cc(CNC(=O)COc2ccc(F)cc2F)c2ccccc2n1	-22.3	-15.7	4.0	2.3	7.7	3.8	/	/	/
COc1cc(-c2coc3c(C(=O)NCc4ccc(N(C)C)cc4)cccc23)ccc1O	-26.9	-53.3	-12.1	-9.0	-33.8	1.0	/	/	/
CS(=O)(=O)Nc1cccc(NC(=O)C2Cc3c(-c4ccccc4)ccnc3O2)c1 (stereo unspecified)	51.3*	46.8*	17.2	1.2	-0.9	1.4	56.7*	22.0	85.2*
FC(F)Sc1ccc(NC(=S)NC(c2ccccc2)c2ccccc2)cc1	52.8*	-11.4	52.1*	50.7*	-45.2	54.0*	95.2*	/	/	CF NFkB inh conf=57.0*
CCCC(c1nnnn1C1CCCCC1)N1CCN(C2CCCC2)CC1 (stereo unspecified)	7.1	14.9	-0.6	-3.7	4.9	-2.3	/	/	/
COc1ccccc1N1CCN(C(=O)CSc2nc3ccccc3[nH]2)CC1	-7.3	-44.9	39.0	7.0	1.1	-8.5	/	/	/
O=C1/C(=C/c2cccnc2)SC(=S)N1c1ccc(F)cc1	0.6	-8.8	-12.9	-15.9	2.7	23.7	/	/	/
Cc1cc(C(=O)COC(=O)COc2ccc(C#N)cc2)c(C)n1C1CC1	-0.3	-1.6	0.1	-22.6	17.1	2.8	/	/	/
Fc1ccc(-c2ccc(/C=N/n3cnnc3)o2)cc1	12.8	12.0	0.9	-11.6	3.1	-15.8	/	/	/
O=C1/C(=C\c2ccc(O)cc2)SC(=S)N1Cc1ccccc1	3.6	-17.8	21.7	6.5	6.2	15.4	/	/	/
O=C(Nc1ccc(N2CCOCC2)cc1)c1cnsn1	100.8*	75.0*	72.0*	3.7	-7.8	94.8*	74.0*	87.8*	83.9*
CCC(=O)Nc1cc(OC)c(NC(=S)Nc2ccccc2CC)cc1OC	-4.1	-0.9	-5.9	8.7	-9.4	3.1	/	/	/
Cc1ccc(NC(=O)Cc2ccc3c(c2)OCCO3)cc1S(=O)(=O)N1CCCCC1	9.6	13.0	26.9	20.8	-0.1	-41.3	/	/	/
COC(=O)c1nn(-c2ccc3c(c2)CCN3C(C)=O)cc1O	89.5*	77.8*	76.1*	-19.4	-1.3	103.4*	83.6*	-130.8	46.3
O=[N+]([O-])c1nn(-c2ccc3c(c2)OCCO3)n(O)c1=Nc1ccc(Cl)cc1	71.9*	61.0*	87.9*	-7.8	16.7	100.5*	74.3*	76.9*	100.5*
Cc1cccc(C)c1NC(=O)c1nc(S(=O)(=O)Cc2ccccc2)ncc1Cl	100.2*	76.8*	52.6*	94.7*	-88.5*	74.5*	97.5*	69.5*	91.2*
COc1cc2c(cc1OC)C(C)N(C(=O)/C=C/c1cc(OC)c(OC)c(OC)c1)CC2 (stereo unspecified)	14.6	10.3	-4.8	2.4	-9.3	-26.9	/	/	/
Clc1cccc(-c2ccc3ncnc(NCc4cccnc4)c3c2)c1	28.4	21.4	16.6	20.9	-15.5	7.2	/	/	/
CCOC(=O)c1c(NC(C)=O)sc2c(OCC(O)CNC(C)(C)C)c(Br)ccc12 (stereo unspecified)	108.1*	20.3	-29.9	-27.9	-23.2	-135.5	98.6*	/	/	Mdm2-MdmX confirm=103.0*
CC(=O)C(=Cc1cccc(C#N)c1)C(=O)c1ccccc1	104.2*	93.8*	-11.9	56.0*	-7.4	77.1*	19.0	28.1	87.0*	CF NFkB inh conf=-61.2
O=C(O)c1ccc(/C=N/NC(=O)c2ccc(NS(=O)(=O)c3cccs3)cc2)cc1	-1.0	13.7	15.1	30.7	5.7	9.2	/	/	/
CCOC(=O)N1CCN(C(=O)CSCC(=O)Nc2nc(-c3ccc(OC)cc3)cs2)CC1	-53.6	-91.1	14.0	2.9	-20.7	6.9	/	/	/
SMILES	Peg3 prom inh-1	HIF-2a inh	TROY signal inh	CF NFkB block	KKLEB cytotox	TWEAK Fn14 block	Peg3 prom inh-2	HIF-2a inh conf	HIF-1a counter	others
O=C(N/N=C/c1ccc([N+](=O)[O-])s1)c1ccncc1	-3.2	23.6	15.9	-1.9	-4.3	12.1	/	/	/
CCOc1ccc(NC(=O)CCCc2cc(-c3ccc(OCC)cc3)on2)cc1	-11.2	3.5	-6.2	-10.9	-15.3	-19.6	/	/	/
S=C(c1ccc(N2CCCC2)c(Br)c1)N1CCCCC1	-34.4	6.9	-17.3	4.1	-10.8	31.0	/	/	/
O=C1c2cccc3cc([N+](=O)[O-])cc(c23)C(=O)N1CCN1CCCC1	112.4*	-49.6	-26.8	-190.2	-20.3	-42.8	98.7*	/	/	Mdm2-MdmX confirm=101.0*
COC(=O)C1=C(C(=O)OC)C(c2ccc(OC)c(OC)c2)c2sc(=O)[nH]c2S1 (stereo unspecified)	4.3	22.7	-16.2	6.3	-6.3	-0.7	/	/	/
CC(=O)Nc1ccc(OCC(=O)c2cc(C)ccc2C)cc1	2.7	8.3	2.7	4.0	5.0	1.6	/	/	/
Cc1ccc(C(=O)NCCc2cccs2)cc1	62.2*	43.9*	69.1*	-12.7	-23.7	84.9*	44.3*	62.1*	57.3*
CCCn1c2ccccc2c2cnn(CC(=O)NCCN(C)C)c(=O)c21	3.3	14.2	-13.8	-5.2	-12.0	3.5	/	/	/
CN(CCC#N)C(=O)COC(=O)c1ccccc1C(=O)c1ccc(Cl)c([N+](=O)[O-])c1	95.3*	43.1*	55.3*	76.1*	-28.2	30.1	32.8	0.0	68.2*	CF NFkB inh conf=96.6*
CC1=CC2C(C(O)CC3(C)C2CC(C)C32OCOC23COCO3)C2(C)C/C(=C\O)C(=O)C=C12 (stereo unspecified)	101.5*	95.1*	83.4*	95.7*	-95.2*	108.6*	96.7*	52.5*	107.8*
N#Cc1c(N)nc(SCc2ccncc2)c(C#N)c1-c1cccs1	54.1*	45.2*	41.7	4.5	-3.6	43.5	70.0*	29.3	61.2*
CC(C)(C)c1ccc(C(=O)O/N=C(\N)c2ccccn2)cc1	110.7*	82.3*	89.2*	47.2	-38.1	103.1*	99.0*	85.4*	84.3*
